In PubChem BioAssay (NCI):
“And” between values parts separate entries of the source, which are not always exact repeats. Equal entries are not always repeated. About 79,000 compounds went through this panel and 15% of them were active in at least one assay; those are over-represented in the sample as a whole. The source made the active and inactive calls. Cut-off read from the data, not from the text of the source: active = growth inhibition above about 70%; inactive = the rest.

Columns and labels:
[1] = NCI Yeast Anticancer Drug Screen. Data for the rad50 strain (AID 155);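 note: 0% = growth of vehicle-only cultures of the same strain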; conditions: S. cerevisiae rad50 strain growth inhibition; at 50.0 µM; active compounds read high
Outline: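 Growth of the mutant yeast was measured after compound exposure and referenced to vehicle-treated cultures.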

[2] = NCI Yeast Anticancer Drug Screen. Data for the mec2-1 strain (AID 157); conditions: S. cerevisiae mec2-1 strain, at 50.0 µM, active compounds read high
Outline: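 Using mec2-1 yeast: add compound, measure growth, express inhibition versus vehicle-treated cultures.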

[3] = NCI Yeast Anticancer Drug Screen. Data for the sgs1 mgt1 strain (AID 161);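 note: 0% = growth of cultures given vehicle only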; conditions: S. cerevisiae sgs1 mgt1 strain, at 50.0 µM, active compounds read high
Outline: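 This yeast growth screen uses a strain with defined DNA-repair lesions; compound-treated growth is compared with vehicle-treated growth.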

[4] = NCI Yeast Anticancer Drug Screen. Data for the cln2 rad14 strain (AID 165);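 note: 0% = growth equal to vehicle treated cultures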; conditions: S. cerevisiae cln2 rad14 strain, at 50.0 µM, active compounds read high
Outline: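 Yeast strain cln2 rad14, bearing defects in cell cycle control and DNA repair, serves as the test system; values reflect growth inhibition compared with vehicle.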

[5] = NCI Yeast Anticancer Drug Screen. Data for the bub3 strain (AID 167); conditions: S. cerevisiae bub3 mutant strain, at 50.0 µM, active compounds read high
Outline: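 Whole-cell yeast assay. The mutant strain was incubated with compounds, and growth inhibition was determined by comparison with vehicle-treated cells.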

[6] = NCI Yeast Anticancer Drug Screen. Data for the mlh1 rad18 strain (AID 175); conditions: S. cerevisiae mlh1 rad18 strain growth inhibition; at 50.0 µM; active compounds read high
Outline: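 Steps: expose repair-defective yeast to compound; measure growth; express inhibition against vehicle-treated controls.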

Measured: growth inhibition

NCCN.NCCN.[Cl-].[O]=[Os+2]=[O]
inactive: [1] 0.8% and 3.45% | [2] -22% and 1% | [3] -6.15% and -20.8% | [4] -20.3% and 23.3% | [5] -40.6% and 0.3% | [6] -6.3% and -13.2%

COc1ccc2c3c1OC1C(Oc4nnnn4-c4ccccc4)C=CC4C(C2)N(C)CCC341 (stereo not given)
inactive: [1] 39.2% | [2] 5.55% | [3] 13.5% | [4] 21.6% | [5] -5.75% | [6] 12.5%

C=CCN1CCC23c4c5ccc(O)c4OC2C(=NN=C2CCC4(O)C6Cc7ccc(O)c8c7C4(CCN6CC=C)C2O8)CCC3(O)C1C5 (stereo not given)
inactive: [1] 3.4% | [2] 2.5% | [3] 10% | [4] 27.4% | [5] 2.1% | [6] 32.2%

CC12CC[C]([Hg][I])(CC1)C2(C)C
active: [1] 96.5% | [2] 98.6% | [3] 99.8% | [5] 74.9% | [6] 84.8%
inactive: [4] 4.3%

CC(C)(CBr)COP1(=O)NCC(C)(C)CO1 (stereo not given)
inactive: [1] 13.7% | [2] -3.7% | [3] 3.85% | [4] 20.4% | [5] 4.2% | [6] 10.8%

Cc1cc2[nH]c3c(C#N)c(OC(=O)N(C)C)c(C)c(=O)n3c2cc1C
inactive: [1] 37.3% | [2] 22.3% | [3] 31.6% | [4] 17.1% | [5] 27.9% | [6] 39%

CC(NCCO)C(O)c1ccccc1 (stereo not given)
inactive: [1] -23.9% | [2] -42.5% | [3] -2.25% | [4] 8.5% | [5] -21.2% | [6] -16.6%

BrC(Br)c1cccc(C(Br)Br)c1
inactive: [1] 55.7% | [2] 37.8% | [3] 27.1% | [4] 37.5% | [5] 64% | [6] 56.6%

ClCCN(CCCl)c1ccc(/C=N/N2CCN(/N=C/c3ccc(N(CCCl)CCCl)cc3)CC2)cc1
inactive: [1] 7.85% | [2] -2.9% | [3] 21.9% | [4] 7.85% | [5] -11.1% | [6] -1.25%

Cc1sc2cccc[n+]2c1C
inactive: [1] 5.85% | [2] -12.9% | [3] -8.95% | [4] -8.95% | [5] -3.4% | [6] -14.4%

CNC(C)Cc1ccccc1OC (stereo not given) (tested in a mixture with another compound)
inactive: [1] -14.8% | [2] 1.9% | [3] 4.15% | [4] -35.9% | [5] 9.55% | [6] -7.7%

CS(=O)(=O)Cl
inactive: [1] 7.65% | [2] -26.9% | [3] 16.4% | [4] 13.1% | [5] -4.85% | [6] 0%

O=C(O)[C@@H]1C2CCC(C[C@@H]1O)N2C(=O)c1ccccc1 (stereo not given in full)
inactive: [1] -12.8% | [2] -3.55% | [3] 2.85% | [4] -33.5% | [5] -15.4% | [6] -1.2%

CC(=O)[O][Pb]([CH3])([CH3])[CH3]
inactive: [1] -28% | [2] -35.9% | [3] -12.4% | [4] 6.7% | [5] -55.5% | [6] -20.8%

COc1cc(=O)oc(/C=C/C=C/C=C/C(C)=C\C2(C)OC(C)C(C)(O)C2O)c1C (stereo not given)
inactive: [1] 6.3% | [2] -8.35% | [3] 3.35% | [4] -9.4% | [5] -20.4% | [6] -0.95%

C1OCN2CSCC12 (stereo not given)
inactive: [1] 4% | [2] 28.8% | [3] 30.4% | [4] 5.35% | [5] 27.9% | [6] 31.8%

CC[n+]1c(/C=C/c2ccc(N(CCCl)CCCl)cc2)ccc2cc(NC(=O)/C=C/c3ccccc3)ccc21
active: [1] 82.1% | [2] 86.5% | [3] 87.7% | [4] 85.5% | [5] 86.5% | [6] 82%

CC12CCC(O)CC1CCC1C2CCC2(C)C(C3=CC(=O)OC3)CCC12O (stereo not given)
inactive: [1] -42.8% | [2] -33.6% | [3] -18.8% | [4] -10.2% | [5] -23.2% | [6] -20.1%

O=C(CC(=O)C(=O)Nc1ccccc1)CC(c1ccccc1)c1c(O)c2ccccc2oc1=O (stereo not given)
inactive: [1] 9% | [2] 5.3% | [3] 26.4% | [4] 12.6% | [5] 1.4% | [6] 18.5%

CNP1(NC)=NP(N(C)C)(N(C)C)=NP(N(C)C)(N(C)C)=N1
inactive: [1] -15.9% | [2] 0.45% | [3] -3% | [4] -19.4% | [5] 11.6% | [6] 13.2%

CC1CN=C(Nc2ccc(F)c(Cl)c2)S1 (stereo not given)
inactive: [1] -14.4% | [2] -16.1% | [3] -44.9% | [4] 8.65% | [5] -0.25% | [6] -22.9%

NCC#CCNCCCN1CC1
inactive: [1] 8.2% | [2] 47.2% | [3] -9.4% | [4] 16.9% | [5] -1.55% | [6] -41.5%

CC(=O)c1ccc(-c2ccccc2)cc1
inactive: [1] -5.3% | [2] 2.6% | [3] 8.45% | [4] 11.9% | [5] 3.6% | [6] 18.1%

O=C(N/N=C/c1cc(Br)cc(Br)c1[O-])c1ccccc1O.O=C(N/N=C/c1cc(Br)cc(Br)c1[O-])c1ccccc1O.[Cl-].[Fe+3]
inactive: [1] -3.25% | [2] 0.15% | [3] -4.95% | [4] -30.1% | [5] 12.1% | [6] 13.3%

COc1ccc2c(c1OC(C)=O)-c1cc(O)cc3c1C(C2)N(C(=O)CN(CCCl)CCCl)CC3 (stereo not given)
inactive: [1] 19.6% and 6.5% | [2] 8.65% and 5.4% | [3] 24.7% and -25.4% | [4] 10.8% and -4.95% | [5] 22.2% and -7.95% | [6] -21.7% and -30.4%

CN(C)P(N)(=S)N(C)C
inactive: [1] -2.75% | [2] -9.15% | [3] -1.3% | [4] -15.8% | [5] -22.6% | [6] -7.05%

N#CCc1ccc(Br)cc1
inactive: [1] 0.2% | [2] 0.8% | [3] 5.65% | [4] -16.9% | [5] -14.9% | [6] 5.8%

C[N+](C)(C)CC1CCCCC1=O (stereo not given)
inactive: [1] 24.1% | [2] 11.6% | [3] 17.9% | [4] 21.8% | [5] 11.7% | [6] 44.5%

O=C(NC1CCCCC1)c1c(O)[nH]c(=S)[nH]c1=O
inactive: [1] -20.4% | [2] -0.3% | [3] 14.8% | [4] 12.2% | [5] -4.9% | [6] -0.55%

CCOC(=O)C(C)(C)C(OP(=S)(OCC)OCC)=C(C)C
inactive: [1] 4.6% | [2] 12.4% | [3] 12.7% | [4] 23.8% | [5] 18% | [6] 7.15%

O=CNc1ccc(Cl)cc1C(=O)c1ccccc1
inactive: [1] 9.8% | [2] -0.35% | [3] 15.2% | [4] 28.8% | [5] 21.6% | [6] 4.4%

COc1cc(C(N)Cc2ccccc2)ccc1O (stereo not given)
inactive: [1] -9.85% | [2] 1% | [3] -1.25% | [4] -33.1% | [5] 26.6% | [6] 4.6%

S=C=Nc1ccccn1
inactive: [1] 9.9% | [2] 3.35% | [3] 22.1% | [4] 7.8% | [5] 30.6% | [6] 21.9%

CC(C)C(=O)[O-].CC(C)C(=O)[O-].N.N.N.N.[Co+3].[O-][Cl+3]([O-])([O-])[O-]
inactive: [1] -17.1% and -29.1% | [2] 4% and 16.6% | [3] -54% and -56.5% | [4] 9.9% and 23.4% | [5] -6.75% and -12.6% | [6] -11.2% and -8.35%

CC(C(O)c1cccnc1)[N+](=O)[O-] (stereo not given)
inactive: [1] -21.8% | [2] -4.35% | [3] -23.6% | [4] -10.1% | [5] 3.95% | [6] -17.4%

O=C1C[C@@H]2OCC=C3C[N+]4([O-])CC[C@]56c7ccccc7N1[C@H]5[C@H]2[C@H]3C[C@@H]64 (stereo not given in full)
inactive: [1] -4.85% and -6.5% | [2] -7.75% and -6.3% | [3] 2.05% | [4] 0.9% | [5] 25.4% | [6] -3.15% and -3.7%

C/C=C1/CN2CCC34c5ccccc5N(C)C23C2CC1C4(C(=O)OC)C(O)O2 (stereo not given)
inactive: [1] -31% | [2] -31.8% | [3] -24.7% | [4] -4.2% | [5] -8.4% | [6] -58.9%

c1ccc(C[P+]2(c3ccccc3)CCCCC2)cc1
inactive: [1] -12.7% | [2] -1.05% | [3] -0.55% | [4] -22.6% | [5] -4.95% | [6] 3.1%

CCCCCCCCCCCCCCCC[As]1c2ccccc2Nc2ccccc21
active: [4] 81.3%
inactive: [1] 4.4% | [2] 16.7% | [3] 7.05% | [5] 7.45% | [6] 28.5%

COC(=O)c1ccccc1NC(=O)C(=O)CC(=O)CC(c1ccccc1)c1c(O)c2ccccc2oc1=O (stereo not given)
inactive: [1] -15.7% | [2] -3.5% | [3] 15.9% | [4] 11.3% | [5] 24.9% | [6] 21.2%
